# Calls of active or inactive are those of the source.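 How the source made its calls, unless noted: active means NADPH fluorescence slope more negative than the mean of all samples by about 3 SD, 99.7% confidence; inactive means the rest.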
# Legend:
# [1] = inhibitors of TNFa-induced NFkB p65 translocation, primary screen, imaging, HUVEC, MLSMR starter and 10KST1 sets (AID 438;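 active means inhibition above 20% together with a positive visual image hit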;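 further: compound added about 3h40 before a 20 min TNFalpha stimulation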;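 on inhibition: signal is the nuclear over cytoplasmic p65 intensity ratio per well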); settings: HUVEC TNFa-induced p65 nuclear translocation; cell count: measured here: nuclei count (cytotoxicity indicator), at 2.08 µM; inhibition: at 2 µM, stronger effect = higher value, 0% TNFa-plus-vehicle, 100% no-TNFa wells
# [2] = inhibitors of mutant huntingtin aggregation, primary screen, imaging, exon1htt(103Q)mCFP cells, high-content imaging (AID 483;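 active means visual image review flags a hit and inhibition of aggregation exceeds 20%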;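 further: compound exposure lasted 3 days before fixation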;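 on nuclei count: percent of the per-plate median nuclei count of sample wells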); settings: exon1htt(103Q)mCFP cell line, aggregate imaging, at 2 µM; inhibition of aggregation: stronger effect = higher value; nuclei count: measured here: cell count, toxicity
# [3] = inhibitors of E-selectin induction by TNFa, primary screen, imaging, HUVEC, immunofluorescence, MLSMR starter and 10KST1 sets (AID 487;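 active means visually confirmed hit in the image check and inhibition above 20%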;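 on inhibition: signal is fraction of cell area covered by stained E-selectin grains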;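 on nuclei count: 100% = median nuclei count of all wells on the same plate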); settings: HUVEC TNFalpha-induced E-selectin immunofluorescence imaging, at 2 µM; inhibition: stronger effect = higher value; nuclei count: measured here: cell number, toxicity
# [4] = molecular target: Voltage-gated potassium channel subunit beta-2 (Rattus norvegicus) (UniProt P62483); test: KvBeta enzyme negative modulators, primary screen, biochemical, NADPH fluorescence (AID 622;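 active means fluorescence slope higher than the sample average by over 3 SD, cut at about -0.22 in these data, passing the limit was not always enough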;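 further: slope of raw intensity against log time taken from 70 to 1610 s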); settings: recombinant KvBeta, 4-cyanobenzaldehyde reduction, at 10 µM, stronger effect = higher value
# Chain of Voltage-gated potassium channel subunit beta-2 (Rattus norvegicus) (P62483 whole entry, looked up): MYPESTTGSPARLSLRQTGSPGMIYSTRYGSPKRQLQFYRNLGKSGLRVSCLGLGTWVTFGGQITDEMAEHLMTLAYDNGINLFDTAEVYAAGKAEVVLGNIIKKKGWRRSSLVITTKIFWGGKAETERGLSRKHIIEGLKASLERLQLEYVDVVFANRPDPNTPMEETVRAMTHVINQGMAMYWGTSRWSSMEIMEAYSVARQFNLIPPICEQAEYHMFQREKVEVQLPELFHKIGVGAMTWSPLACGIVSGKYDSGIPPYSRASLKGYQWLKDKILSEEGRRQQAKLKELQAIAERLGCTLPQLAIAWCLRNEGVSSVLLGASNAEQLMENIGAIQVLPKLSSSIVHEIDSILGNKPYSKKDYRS
# [5] = molecular target: Voltage-gated potassium channel subunit beta-2 (Rattus norvegicus) (UniProt P62483); test: KvBeta positive modulators, primary screen, biochemical, NADPH fluorescence (AID 623); settings: Recombinant KvBeta, NADPH fluorescence decrease slope, 10 min; at 10 µM; stronger effect = lower value;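 further: fluorescence intensity change per second fitted from 20 to 320 s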
# [6] = molecular target: Alpha-2C adrenergic receptor (Homo sapiens) (UniProt P18825); test: modulators of alpha2C/GIRK thallium flux, primary screen, cell-based, HEK293 alpha2C/GIRK1/2 (AID 624;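 active means fluorescence slope after compound addition differing from the mean of all screened samples at 99.7% confidence, in either direction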;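 further: slope of fluorescence ratio to pre-addition baseline per second over 15 to 24 s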); settings: thallium flux BTC fluorescence, at 10 µM, actives lie on both sides
# Chain of Alpha-2C adrenergic receptor (Homo sapiens) (P18825 whole entry, looked up): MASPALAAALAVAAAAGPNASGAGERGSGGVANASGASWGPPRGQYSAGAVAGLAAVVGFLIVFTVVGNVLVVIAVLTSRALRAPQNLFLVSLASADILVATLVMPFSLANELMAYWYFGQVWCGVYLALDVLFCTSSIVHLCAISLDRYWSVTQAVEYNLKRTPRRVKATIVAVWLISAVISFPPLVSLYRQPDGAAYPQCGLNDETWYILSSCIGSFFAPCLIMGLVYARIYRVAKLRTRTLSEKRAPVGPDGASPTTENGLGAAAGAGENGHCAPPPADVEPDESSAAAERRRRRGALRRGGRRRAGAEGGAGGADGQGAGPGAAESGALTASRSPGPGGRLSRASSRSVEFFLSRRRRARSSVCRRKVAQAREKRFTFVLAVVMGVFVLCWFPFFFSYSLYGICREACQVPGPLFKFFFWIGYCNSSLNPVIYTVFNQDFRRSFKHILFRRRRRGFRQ
# [7] = inhibitors of Sendai virus-induced IRF3 signaling, primary screen, TLR/RLR signaling modifier project, cell-based, Sendai virus stimulus, luciferase, 10K MLSCN set (AID 602276;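 active means inhibition at or above 50% at 10 µM; inactive means inhibition below 50%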;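 further: firefly luciferase from ISG56 promoter only with Renilla not read in this screen; 0% = Sendai virus plus DMSO and 100% = medium plus DMSO without virus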); settings: HEK293 RL24 IRF3 luciferase reporter, at 10 µM, stronger effect = higher value
# [8] = inhibitors of poly I:C-induced TLR3 signaling, primary screen, cell-based, poly I:C stimulus, luciferase, 10K MLSCN set (AID 602277;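 active means inhibition of the reporter signal at or above 50%; inactive means inhibition below 50%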); settings: HEK293-TLR3 RL24 IRF3 luciferase reporter, at 10 µM, stronger effect = higher value
Compound,cell count [1],inhibition [1],inhibition of aggregation [2],nuclei count [2] [%],inhibition [3],nuclei count [3] [%],fluorescence slope [4],NADPH fluorescence slope [5],slope [6],inhibition [7],inhibition [8]
CCCn1cnc2c(cnn2-c2ccc(F)cc2)c1=O,451,5.5% (inactive),11.2% (inactive),85.6,-41.5% (inactive),124,-0.536 (inactive),1.4e-05 (inactive),0.00574 (inactive),-35.2% (inactive),-147% (inactive)
Cc1cc(=O)n2nc(N3CCC(C(=O)N4CCN(Cc5ccccc5)CC4)CC3)sc2n1,450,-1% (inactive),-0.2% (inactive),113,-31.7% (inactive),103,-0.329 (inactive),-5.5e-05 (inactive),0.00533 (inactive),7.85% (inactive),3.68% (inactive)
CCN(CC)C(=O)COC(=O)c1ccc(O)cc1,440,7.7% (inactive),9.9% (inactive),83.5,-5.4% (inactive),99.1,-0.512 (inactive),2.3e-05 (inactive),0.00516 (inactive),-1.76% (inactive),-1.25% (inactive)
Cc1cc(C)n(C2=NS(=O)(=O)c3ccccc32)n1,343,-2.4% (inactive),7.1% (inactive),92,70.9% (active),78.2,-0.576 (inactive),-1.6e-05 (inactive),0.00396 (inactive),-8.5% (inactive),-27.5% (inactive)
CN(c1ccccc1C(=O)N1CCN(c2cccc(Cl)c2)CC1)S(C)(=O)=O,313,-1.9% (inactive),3.7% (inactive),101,18.2% (inactive),120,-0.432 (inactive),-2.5e-05 (inactive),0.0047 (inactive),6.88% (inactive),8.69% (inactive)
COc1ccc(CN(Cc2nc3ccccc3c(=O)[nH]2)C(=O)NC2CCCCC2)cc1,389,-8.4% (inactive),4.6% (inactive),100,-95.3% (inactive),84.3,-0.359 (inactive),-2.1e-05 (inactive),0.00294 (inactive),15.1% (inactive),29.3% (inactive)
Cn1nnnc1SCC(=O)NC1CCCCC1,228,3.4% (inactive),20% (inactive),84.3,-0.8% (inactive),79.2,-0.432 (inactive),4.4e-07 (inactive),0.00705 (inactive),5.19% (inactive),19.8% (inactive)
O=C(c1ccc(Br)o1)N(c1ccc(Br)cc1)C1C=CS(=O)(=O)C1 (centres undefined),553,-21.1% (inactive),4.2% (inactive),108,-74.4% (inactive),121,-0.377 (inactive),3.2e-05 (inactive),0.00592 (inactive),-8.65% (inactive),-3.46% (inactive)
CC(C)NC(=O)c1ccc2c(c1)nnn2C,836,8.2% (inactive),4.8% (inactive),104,-59.5% (inactive),116,-0.471 (inactive),2.3e-05 (inactive),0.0055 (inactive),-4.12% (inactive),11.6% (inactive)
O=C(Cn1cnc2c(cnn2-c2ccccc2)c1=O)NCCc1ccccc1,441,3.5% (inactive),-9.4% (inactive),112,-25% (inactive),113,-0.535 (inactive),-6.8e-07 (inactive),0.00728 (inactive),10.8% (inactive),17.4% (inactive)
COc1ccccc1OCC(=O)N1CCNC1=O,652,2.2% (inactive),-1.9% (inactive),101,-78.6% (inactive),104,-0.548 (inactive),-4.2e-06 (inactive),0.00602 (inactive),0.107% (inactive),20.1% (inactive)
O=C(COC(=O)c1ccccc1Oc1ccccc1)NC1CCS(=O)(=O)C1 (centres undefined),33,74.9% (active),0% (inactive),95.2,-124% (inactive),116,-0.521 (inactive),-1.6e-05 (inactive),0.00666 (inactive),8.04% (inactive),-20% (inactive)
COc1ccc(N2CCN(CCCNC(=O)CC3Oc4ccc(C)cc4NC3=O)CC2)cc1 (centres undefined),581,0.9% (inactive),11.6% (inactive),104,-40.7% (inactive),130,-0.472 (inactive),1.7e-05 (inactive),0.00619 (inactive),12.9% (inactive),22.1% (inactive)
COCCNS(=O)(=O)c1cc(F)ccc1OC,782,-6.6% (inactive),-2.8% (inactive),113,-62.4% (inactive),111,-0.481 (inactive),-3.4e-05 (inactive),0.00632 (inactive),-4.54% (inactive),25.9% (inactive)

# — PubChem BioAssay
